This is an account of results in PubChem BioAssay AID743060 (The Scripps Research Institute Molecular Screening Center, 2013).

Values joined by “and” are separate entries in the source; they are usually repeats but may differ in a detail not shown here. Equal entries are not always repeated.

The experiment in a line: inhibitors of T. brucei MetRS aminoacylation, late-stage follow-up, biochemical, radioactivity, round 1 (AID 743060). Particulars: purified enzyme, radiolabel aminoacylation, scintillation, 2 h; at 10 µM; stronger effect = higher value.
As a reminder, the inhibition is the change of the read-out against control, counted positive when it falls. Regarding `O=C(CC(=O)Nc1cccc(Cl)c1)NN=Cc1ccccc1`, the inhibition amounted to 81.1%. As for `Oc1c(Cl)cc(Cl)cc1CNc1nc2ccccc2[nH]1`, the inhibition was 98.7%. Next, `COc1ccccc1NS(=O)(=O)c1cccc(NC(=O)Nc2ccccc2)c1`: 95.1%; `Cc1cccc(C(=O)NCCc2nc3ccccc3n2CCOc2ccccc2)c1`: 0.31%. Next, `O=C(Cn1cc(C(=O)c2ccco2)c2ccccc21)Nc1cccc(C(F)(F)F)c1`: 89%; `O=C1CC(N(CCc2ccccc2)C(=S)Nc2ccccc2)C(=O)N1c1ccc(Br)cc1` (stereo not given): 97.3%. As for `O=C(NCc1nc2ccccc2[nH]1)C1=C[C@@H](c2ccccc2)C[C@@H](OCc2ccc(CO)cc2)O1`, the inhibition turned out to be 94.3%.

For the compound `CCN(CCc1nc2ccc(C)cc2[nH]1)C(=O)c1ccc2ncccc2c1`, the inhibition was -5.17%. For the compound `CCN(CC)C(=O)C(=O)c1cn(CC(=O)N(CC)c2ccccc2)c2ccccc12`, the inhibition is -7.96%. With `O=C(N/C(=C\c1cccnc1)c1nc2ccccc2[nH]1)c1cccc(Br)c1` the figure was 71.7%; with `O=C(NCc1nc2ccccc2[nH]1)C1=C[C@H](c2ccc(Br)cc2)C[C@H](OCc2ccc(CO)cc2)O1`, 94.6%. With `O=C(Cn1cc(C(=O)C(=O)N2CCOCC2)c2ccccc21)NCc1ccccc1` the figure was 16.7%; with `CC(C)c1nc2ccc(C(=O)N(C)CCc3nc4ccc(F)cc4[nH]3)cc2o1`, -7.17%; with `O=C(NCc1nc2ccccc2[nH]1)C1=C[C@H](C2CC2)C[C@H](OCc2ccc(CO)cc2)O1`, 56.9%.

For `CC(=O)c1c[nH]c(C(=O)NCc2cccc(C(F)(F)F)c2)c1`, the inhibition amounted to 92.7%.

In the case of `CC(C)(C)[C@@H]1C=C(C(=O)NCc2nc3ccccc3[nH]2)O[C@H](OCc2ccc(CO)cc2)C1`, the inhibition turned out to be 84.8%. With `CCN(CC)C(=O)C(=O)c1cn(CC(=O)Nc2cccc(OC)c2)c2ccccc12` the figure was 86.4%.

On to `O=C(NCCc1nc2ccccc2[nH]1)c1ccc(Cl)c([N+](=O)[O-])c1`, for which the inhibition was 99.6%. Next, `COc1ccc(NC(=O)CSc2nnc3c4cc(C)ccc4n(C)c3n2)cc1`: -7.1%. With `CCOC(=O)N1CCC(Nc2c(Nc3ccc(F)cc3)c(=O)c2=O)CC1` the figure was 72.7%. On to `CCCCCCCCCC1NC(C(=O)O)Cc2c1[nH]c1ccccc21` (stereo not given), for which the inhibition stood at 93.2%.

As for `COc1cccc(NC(=O)C2CC(=O)n3c(nc4ccccc43)N2)c1` (stereo not given), the inhibition worked out at 31.5%.

Turning to `CCc1ccc2[nH]c3nc(SCC(=O)NCc4cccc(OC)c4)nnc3c2c1`, the inhibition was 0.65%. As to `O=C(NCCc1nc2ccccc2[nH]1)c1ccc(Cl)c(Cl)c1`, the inhibition is 97.5%. With `CCO[C@@H]1OC(C(=O)NCc2nc3ccccc3[nH]2)=C[C@H](c2ccc(Br)cc2)[C@H]1CCCO` the figure was 64%; with `CC(=O)c1cn(CC(=O)Nc2cccc(C(F)(F)F)c2)c2ccccc12`, 39.3%. Next, `COCCc1nc2ccc(C(=O)NCCc3nc4ccc(OC)cc4[nH]3)cc2o1`: -2.59%; `O=C(NCc1nc2ccccc2[nH]1)C1=C[C@@H](c2ccc(Br)cc2)C[C@@H](OCCCCO)O1`: 99.9%; `O=C(Nc1ccc(F)c(Cl)c1)C1CC(=O)n2c(nc3ccccc32)N1` (stereo not given): 90.3% and 93.6%.

Regarding `O=C(CSc1nnc2c(n1)[nH]c1ccc(Br)cc12)NCc1ccccc1`, the inhibition came to 59.7%. For the compound `CCN(CC)C(=O)C(=O)c1cn(CC(=O)Nc2cccc(C(F)(F)F)c2)c2ccccc12`, the inhibition was 99.5%. Take `O=C(NCCc1nc2ccccc2[nH]1)c1ccc(Cl)cc1`: the inhibition came out at 74.2%. Next, `O=C(NNC(=O)c1ccc(-n2cncn2)c([N+](=O)[O-])c1)c1ccc(Cl)cc1`: 73%. Next, `O=C(NCc1nc2ccccc2[nH]1)C1=C[C@H](c2csc3ccccc23)C[C@H](OCCCCO)O1`: 97.8%; `O=C(Cn1cc(C(=O)C(=O)N2CCOCC2)c2ccccc21)Nc1cccc(C(F)(F)F)c1`: 100%.
